Source: PubChem BioAssay (National Center for Advancing Translational Sciences (NCATS))
AmpC no deterg = qHTS Inhibitors of AmpC Beta-Lactamase (assay without detergent); P00811; AmpC nitrocefin hydrolysis, absorbance 480 nm, 0.0001% Triton; Potency, µM (series often up to 57.1 µM), for the others: at the highest dose activity change, negative = inhibition, hits mostly inhibitors; 330,000 tested, 0.52% active;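 further: plate controls were no compound for no effect and no enzyme for full effect; nearly all actives have a fitted effect of over 20% in size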
Target sequence (P00811 whole entry, looked up): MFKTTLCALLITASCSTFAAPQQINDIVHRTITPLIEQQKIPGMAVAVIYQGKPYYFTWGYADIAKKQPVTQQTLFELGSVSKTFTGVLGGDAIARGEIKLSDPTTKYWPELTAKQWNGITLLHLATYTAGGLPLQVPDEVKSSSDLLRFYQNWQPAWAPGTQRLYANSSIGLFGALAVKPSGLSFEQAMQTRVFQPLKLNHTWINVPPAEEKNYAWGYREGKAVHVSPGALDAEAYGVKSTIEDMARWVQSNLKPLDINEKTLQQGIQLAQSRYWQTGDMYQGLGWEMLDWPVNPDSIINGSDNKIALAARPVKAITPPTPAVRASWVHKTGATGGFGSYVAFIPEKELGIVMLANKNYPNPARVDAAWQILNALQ
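20 mM phosphate pH 7.0 + 0.01% (detergent screen) or 0.0001% Triton X-100; 5.3 nM AmpC reagent; cpd preinc 15 min RT; nitrocefin (800 uM stock) to start; A480 q20 s × 4 min; Activity was normalised to no-enzyme and no-compound control wells.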
AmpC inh detg = qHTS Inhibitors of AmpC Beta-Lactamase (assay with detergent). P00811. AmpC hydrolysis of nitrocefin, absorbance 480 nm, 0.01% Triton. 370,000 tested, 0.041% active. AID 485294, 2010. Potency, µM (top dose mostly 114 µM), inactives show at the highest dose activity change, negative = inhibition, most hits filed as inhibitors;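 further: 0% = no-compound wells and -100% = no-enzyme wells; nearly all actives have a fitted effect of over 25% in size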
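20 mM phosphate pH 7.0 + 0.01% (detergent screen) or 0.0001% Triton X-100; 5.3 nM AmpC reagent; cpd preinc 15 min RT; nitrocefin (800 uM stock) to start; A480 q20 s × 4 min; Activity was normalised to no-enzyme and no-compound control wells.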
Giardia FBPA inh = qHTS Assay for Inhibitors of Fructose-1,6-bisphosphate Aldolase from Giardia Lamblia; A8B2U2; purified Giardia FBPA; Potency, µM (series often up to 59.6 µM), inactives show top-dose activity, negative = inhibition, most hits filed as inhibitors; 290,000 tested, 0.71% active; AID 2451, 2010; further: nearly all actives have a fitted effect of over 55% in size
Target sequence (A8B2U2 whole entry, looked up): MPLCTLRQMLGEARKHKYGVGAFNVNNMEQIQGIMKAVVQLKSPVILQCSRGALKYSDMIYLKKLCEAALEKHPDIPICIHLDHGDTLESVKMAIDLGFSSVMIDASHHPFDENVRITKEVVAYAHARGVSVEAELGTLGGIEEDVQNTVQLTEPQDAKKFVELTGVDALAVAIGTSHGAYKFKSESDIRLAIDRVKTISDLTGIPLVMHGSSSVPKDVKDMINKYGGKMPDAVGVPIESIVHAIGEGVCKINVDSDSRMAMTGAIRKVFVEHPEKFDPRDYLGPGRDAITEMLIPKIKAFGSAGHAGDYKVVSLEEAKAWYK
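40 nM FBPA preincubated 10 min at RT with compound (up to 57.5 uM final), then substrate plus GAPDH/TPI/NAD/arsenate coupling and diaphorase/resazurin added. Fluorescence read after 20 min at RT, 525/598 nm.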
Sm TGR inh = qHTS Assay for the Inhibitors of Schistosoma Mansoni Peroxiredoxins. Schistosoma mansoni thioredoxin glutathione reductase (TGR), Q962Y6. purified TGR, DTNB reduction, TNB absorbance 405 nm. Potency, µM (series often up to 114 µM), without a hit: at the top dose activity change, negative = inhibition, hits mostly inhibitors. 360,000 tested, 3% active; further: nearly all actives have a fitted effect of over 60% in size
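First, TGR (20 nM dispensed) and NADPH were mixed with compound. Second, a 15 min room-temperature incubation followed. Third, further NADPH and then DTNB were added to start the reaction. Finally, TNB absorbance was monitored kinetically.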
* hit, by the source's call; u = inconclusive; x = no result given; [ ] = dose if it differs, or a comment. Shown are actives, neighbours in structure and some others; about 3.6% of the full set was active somewhere. The call rests on the fitted dose curve; in most records, active means well fitted curve in the direction sought with a large enough effect; inconclusive means small, poorly fitted or top-dose-only effect, or another doubt; inactive means no such curve, though single readings can be large; an effect the other way counts as inactive or inconclusive. Unless noted, on the % scale 0 is the no-effect control and ±100 the full control effect; potency means the concentration at half of the fitted maximal effect.

SMILES	AmpC no deterg	AmpC inh detg	Giardia FBPA inh	Sm TGR inh
O=C(CSc1nnc(C2COc3ccccc3O2)o1)NC1CCCCC1 (configuration not stated)	40µM*	-5%	3%	5%
CC1(C)CC2CC(C)(CN2S(=O)(=O)c2cccc(C(=O)OCC(N)=O)c2)C1 (configuration not stated)	u	u	x	40µM*
O=C(Cn1c(-c2cccs2)cc2cc(Cl)ccc21)N1CCN(c2ccccc2F)CC1	x	-8%	x	-3%
N#Cc1c(N)n(-c2cccc(C(=O)O)c2)c2nc3ccccc3nc12	-20%	2%	-25%	0%
CCCCn1c(=O)[nH]c(=O)c2c1nc(-c1ccc(-c3ccccc3Br)o1)n2CC	-22%	1%	-6%	13µM*
CSc1ccc(CNC(=O)c2cc3c(=O)n(Cc4ccco4)ccc3nc2C)cc1	x	4%	x	45µM*
O=C(COC(=O)Cc1c(Cl)cccc1Cl)NCc1ccco1	-21%	x	x	x
COC(=O)c1ccc([C@H]2Nc3ccc(S(=O)(=O)Nc4ccc(F)cc4)cc3[C@H]3C=CC[C@H]32)cc1	x	-7%	x	32µM*
CC1(c2ccc(Cl)cc2)NC(=O)N(CC(=O)N2CCN(S(=O)(=O)c3ccccc3)CC2)C1=O (configuration not stated)	118%	0%	x	3%
Cc1ccc([N+](=O)[O-])cc1N(CC(=O)Nc1ccc(S(=O)(=O)Nc2cccc(C(F)(F)F)c2)cc1)S(C)(=O)=O	-49%	7%	-1%	4%
O=C(NCCC1=CCCCC1)C(=O)NCc1ccncc1	-16%	-4%	2%	x
O=C(CSc1ccc(-c2ccco2)nn1)NCc1ccc(F)cc1	-21%	-4%	4%	35µM*
Cc1cc(Cl)ccc1OCCCC(=O)N1CCN(C(=O)c2ccco2)CC1	81%	-15%	3%	50µM*
CC(C)Cn1c(=O)c2ccccc2n2c(CCC(=O)Nc3cccc(Cl)c3)nnc12	x	15%	x	9%
CCN(CC)S(=O)(=O)c1ccc(NC=C(C#N)C#N)cc1	-4%	-1%	-10%	-1%
CC(C)N1CSC(=S)N(Cc2ccccc2)C1	62%	-12%	u	28µM*
CC(=O)Nc1ccc(N2CCCC2)cc1	41%	-6%	u	35µM*
Cc1cc2nc(Sc3c([N+](=O)[O-])nc(C)n3Cc3ccccc3)[nH]c2cc1C	-22%	-3%	1%	18µM*
Cc1cc(-n2c(C)cc(C(=O)CSc3nncn3C(C)C)c2C)no1	10%	-17%	x	-19%
CC(C)c1ccc(NC(=O)Cn2nnc(C(=O)NCc3ccc(Cl)cc3)c2N)cc1	x	4%	x	5%
COCc1cnc(C)nc1N	-7%[11.4 µM]	-12%	5%	2%
FC(F)(F)c1cccc(NC(=S)Nc2cccc(NC(=S)Nc3cccc(C(F)(F)F)c3)n2)c1	7.9µM*	-1%	-4%	-18%
Fc1cccc(F)c1/C=N/NC(=S)Nc1cccnc1	-26%	u	u	2%
Oc1ccc(OCc2ccccc2)cc1	x	x	-2%[21.7 µM]	x
COc1ccc(-c2[nH]ncc2C(=O)NCc2ccccc2OC)cc1	x	5%	x	3%
SMILES	AmpC no deterg	AmpC inh detg	Giardia FBPA inh	Sm TGR inh
Cc1ccc(C2C=C(c3ccccc3)Nc3nc(N4C(=O)CCC4=O)nn32)cc1 (configuration not stated)	-7%[2.29 µM]	-12%	-14%	22µM*
Cc1nonc1NC(=O)CSc1nnc(N)s1	-3%	2%	8%	-6%
Oc1c(Br)cc(Br)cc1CNc1cnc2ccccc2c1	-40%	3%	15%	13µM*
O=C(Nc1cccc(-c2nc3ccccc3[nH]2)c1)c1cccc(NC(=O)c2ccco2)c1	3.2µM*	u	4%	-16%
O=C(NCCN1CCCC1)c1ccccc1Cl	-7%	-2%	-3%	4%
Cc1ccc(/C=C/C(=O)NCc2cccs2)o1	-24%	-3%	-4%	2.8µM*
O=C(CC1C(=O)NCCN1Cc1ccc(Cl)c(F)c1)NC1CCC1 (configuration not stated)	6%	0%	x	40µM*
NS(=O)(=O)c1ccc(NC(=O)C2Cc3ccccc3N2C(=O)c2ccccc2)cc1 (configuration not stated)	x	10%	x	0%
COc1cc(/C=N/N2C(=O)CSC2=S)ccc1O	-31%	-7%	-24%	5.6µM*
COC(=O)C1CSc2[nH]c(=O)sc2C1c1ccc(OC)c(OC)c1 (configuration not stated)	-24%	-11%	x	7%
CCN(CC)C(=O)c1c(-c2ccccc2)c(-c2ccccc2)nn(C)c1=O	x	19%	x	1%
Cc1ccc(C(=O)Nc2ccc3c(c2)N(C)C(=O)c2ccccc2S3)cc1F	x	11%	x	7%
CN(C)S(=O)(=O)c1cc(NC(=O)CNCCN2CCOCC2)ccc1Cl	-4%	-7%	u	10%
CCCCCCNC(=O)c1cc(-c2ccco2)nc2ccccc12	4%	-2%	0%	3.2µM*
O=C(CCCNC(=O)c1ccc(Cl)cc1)Nc1nccs1	-14%	x	x	x
COC(=O)N/N=C/c1ccc(OC(=O)/C=C/c2ccco2)cc1	-4%	-6%	-2%	u
Clc1ccccc1CN1CCN(/N=C/C=C\c2ccco2)CC1	-5%	0%	1%	50µM*
COc1cc(/C=C2/C(=O)N(c3ccc(C)c(C)c3)N=C2C)cc([N+](=O)[O-])c1O	-21%	-14%	1%	-2%
Cc1ccc(NC(=O)c2c(Nc3ccccc3C)sc(C(=O)c3ccccc3)c2N)cc1	x	21%	x	8%
COc1ccccc1/C=N/NC(=O)CC(=O)NCc1ccccc1	-16%	3%	18µM*	5%
COn1c(C)c(C)c2c3nonc3ccc21	-13%	-1%	u	20µM*
C[C@@H]1CN=C2N(CCNC(=O)CCC3CCCCC3)[C@H](Cc3ccc(O)cc3)CN21	4%	8%	-1%	5µM*
COc1ccc2c(c1)c1c(c(=O)n(Cc3ccccc3)c(=O)n1Cc1cc(C)ccc1C)n2C	x	7%	x	-1%
COc1ccc(-c2cn(-c3cccc(C)c3)c(=O)[nH]2)cc1OC	-5%	6%	-9%	13µM*
CN1/C(=C/C2CC(=O)NC2=O)C(C)(C)c2ccccc21 (configuration not stated)	-7%	2%	-26%	45µM*
O=C(NCc1ccccn1)c1ccc(NS(=O)(=O)c2ccccc2)cc1	-4%	1%	7%	-30%
CCCCCC(=O)N1CCN(CCN=CC2=C(O)CC(c3ccc(OC)cc3)CC2=O)CC1 (configuration not stated)	30%	4%	4%	50µM*
CCOc1ccc(N2CC(NC(=O)c3cccc4ccccc34)CC2=O)cc1 (configuration not stated)	32µM*	u	x	3%
